GLS inhibitor: inhibitors of human glutaminase (GLS). O94925. GLS enzymatic activity, qHTS titration. Potency, µM (highest dose often 45.5 µM), hits mostly inhibitors. 0.21% of 410,000 active. AID 624170
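Assay buffer: 45 mM KH2PO4 pH 8.2, 0.02% Tween-20. hKGA acts on L-glutamine (1 mM solution added); product glutamate is reported by an oxidase/peroxidase Amplex Red coupling, with fluorescence taken at baseline and 30 min.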
Glioma ERSR ind: inducers of ER stress response in human glioma cells; U87-MG GRP78 promoter luciferase reporter, 16 h; Potency, µM, hits mostly activators; 0.02% of 420,000 active; AID 602332; also: series mostly up to about 76 µM; nearly all actives have a fitted effect of over 35% in size
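ERSR induction read as luciferase luminescence (Bright-Glo, 10 min at room temperature) in stably transfected human U87-MG glioma cells exposed to compounds for 16 h, using GRP78 as sensor.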
mIDH1 inhibitor: blocks human mutant IDH1 R132H enzyme | IDH1-R132H enzyme, NADPH consumption, diaphorase/resazurin fluorescence | Potency, µM (top dose mostly 76.6 µM), most hits filed as inhibitors | 0.093% of 390,000 active; also: nearly all actives have a fitted effect of over 65% in size
Target sequence (O75874 whole entry R132H, stated change not applied): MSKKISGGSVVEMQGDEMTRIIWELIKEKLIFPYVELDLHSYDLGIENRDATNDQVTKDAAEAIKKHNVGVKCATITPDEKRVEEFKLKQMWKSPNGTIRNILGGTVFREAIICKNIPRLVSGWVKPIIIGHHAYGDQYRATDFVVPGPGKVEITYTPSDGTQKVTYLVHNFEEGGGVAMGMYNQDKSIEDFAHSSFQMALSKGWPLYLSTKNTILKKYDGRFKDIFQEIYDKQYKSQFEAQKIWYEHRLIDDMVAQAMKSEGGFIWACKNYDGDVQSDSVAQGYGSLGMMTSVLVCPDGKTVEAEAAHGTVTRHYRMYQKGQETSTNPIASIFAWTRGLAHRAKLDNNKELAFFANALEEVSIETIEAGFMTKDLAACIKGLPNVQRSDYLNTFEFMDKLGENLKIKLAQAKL
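IDH1-R132H (0.5 ug/mL dispensed) in pH 7.5 Tris buffer was preincubated 30 min with compound, then given a substrate mix of 0.016 mM NADPH and 2 mM alpha-KG for 80 min at room temperature; remaining NADPH was read by diaphorase/resazurin fluorescence.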
pAkt inh: Akt phosphorylation inhibition; Neuro2A IGF-stimulated pAkt S473 HTRF, 20 min; stronger effect = lower value; activity change, % for hits at 50 µM; 0.32% of 360,000 active; in the data active = activity change below about -80%; inconclusive = mostly about -51% to -80%
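Neuro2A cells (4,500/well, DMEM with 0.5% FBS) were treated with compound at a single 50 µM final concentration, stimulated with 6 nM IGF for 20 min at 37 °C, and lysed. Phospho-Akt Ser473 was read by HTRF as 665/615 ratio ×10^4.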
CCT modulator: cytosolic chaperonin activity modulation; activity change, % (test concentration not listed), hits read low; purified chaperonin ATPase assay, HTRF ADP detection, 30 min; 0.3% of 360,000 active; in the data active = activity change below about -30%
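TRiC at 40 or 20 nM final (batch-dependent) in 30 mM Tris pH 7.4, 100 mM KCl, 5 mM MgCl2, 1 mM DTT, with compound at single 76 uM and 10 uM ATP, 30 min at 37 deg C. ADP detected by HTRF Transcreener, 665/615 ratio.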
MmCpn inh: M. maripaludis TRiC chaperonin inhibition; AID 504842; purified Mm-Cpn ATPase, ADP Transcreener TR-FRET; Potency, µM (top dose mostly 76.9 µM), usual class: inhibitors; 0.031% of 330,000 active; also: nearly all actives have a fitted effect of over 80% in size
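Purified archaeal Mm-CPN (25nM final) preincubated 10 min at 37degC with compound, then 10uM ATP for 30 min at 37degC; ADP measured by HTRF Transcreener TR-FRET; buffer 30 mM TRIS pH 7.4, 100mM KCl, 5mM MgCl2, 1mM DTT.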
Of the large screens only hits and unclear results are named; the others gave an inactive call. An excerpt weighted towards active compounds, which were near 0.85% of everything screened. Unless noted, calls follow the shape of the dose curve; as a rule, active = well fitted curve in the direction sought with a large enough effect; inconclusive = small, poorly fitted or top-dose-only effect, or another doubt; inactive = no such curve, though single readings can be large; an effect the other way counts as inactive or inconclusive.

COc1ccc(OCC(O)CN2CCc3ccccc3C2)cc1 (configuration not stated)	none
O=C(O)Cc1ccc(C(=O)c2ccc(Cl)cc2Cl)s1	none
COc1ccccc1C1CN(CCNC(=O)c2cnsn2)Cc2ccccc2O1 (configuration not stated)	none (no result: GLS inhibitor, mIDH1 inhibitor, pAkt inh, CCT modulator, MmCpn inh)
O=C(O)CCC(=O)NNc1ncnc2ccccc12	none
CC(=O)Nc1ccc(NC2=Nc3ccccc3N3C2=Nc2c(c(C)nn2-c2ccccc2)C3c2ccccc2)cc1 (configuration not stated)	none
Cc1cc(C)c(NC(=O)CSC2=Nc3ccccc3C3=NC(CC(=O)NCc4cccs4)C(=O)N23)c(C)c1 (configuration not stated)	GLS inhibitor 11µM, mIDH1 inhibitor inconclusive (no result: pAkt inh, CCT modulator, MmCpn inh)
Cc1cc2oc(=O)cc(CN3CCN(Cc4ccccc4)CC3)c2cc1Cl	pAkt inh -111%
CC(C)CSc1nnc(CNC(=O)c2ccccn2)n1C	none (no result: GLS inhibitor, mIDH1 inhibitor, pAkt inh, CCT modulator, MmCpn inh)
CCc1cc(C(=O)NCC2Cc3cc(-c4ccccc4C(C)=O)ccc3O2)no1 (configuration not stated)	none (no result: GLS inhibitor, mIDH1 inhibitor, pAkt inh, CCT modulator, MmCpn inh)
Cc1ccc(C(=O)Nc2ccon2)cc1S(=O)(=O)N1CCCCCC1	none
N#Cc1ccc(OCC(=O)NCC2COc3ccccc3O2)cc1 (configuration not stated)	CCT modulator -41
Cc1ccc(CNc2nc(CN3CCSCC3)nc3ccccc23)o1	none (no result: GLS inhibitor, mIDH1 inhibitor, pAkt inh, CCT modulator, MmCpn inh)
CCn1c(-c2cc(-c3ccc(C)c(C)c3)nc3ccccc23)n[nH]c1=S	none (no result: GLS inhibitor, Glioma ERSR ind, mIDH1 inhibitor, pAkt inh, CCT modulator)
COc1ccc2nc(NC(=O)c3ccoc3C)sc2c1	pAkt inh -110%
CCOC(=O)c1cnc2c(OC)cccc2c1N1CCN(c2ccccc2OC)CC1	none
COc1ccc(OC)c(NC(=O)CSc2nnc(C)n2Cc2ccccc2)c1	CCT modulator -49 (no result: pAkt inh)
COc1ccc(NC(=O)CSc2nnc(C)n2Cc2ccccc2)cc1	none
C[C@@H]1CN([C@@H](C)CO)C(=O)c2cc(NC(=O)C3CC3)ccc2O[C@@H]1CN(C)Cc1ccc(Cl)c(Cl)c1	CCT modulator -41
O=C(Cn1c(=S)[nH]c2ccccc21)c1ccccc1	CCT modulator -34
COc1ccccc1N1CCN(c2nc3ccccc3nc2C(C#N)C(=O)OC(C)C)CC1 (configuration not stated)	pAkt inh -97%
N#CCCn1cc(/C=C(\C#N)c2nc3ccccc3s2)c(-c2ccc(F)cc2)n1	pAkt inh -88%
CC(C)CC(NC(=O)CC12CC3CC(CC(C3)C1)C2)C(=O)NC1=NCCS1 (configuration not stated)	CCT modulator -98
Cc1ccc(C(=O)NCCc2nnc3n2CCN(Cc2ccc4ccccc4c2)CC3)c(C)c1	none (no result: GLS inhibitor, mIDH1 inhibitor, pAkt inh, CCT modulator, MmCpn inh)
O=C(O)c1cc(Cl)c2c(c1)OCO2	GLS inhibitor 20µM, CCT modulator -61
C/C(=N\N=C1\NC(=O)C(CC(=O)Nc2ccc(Cl)cc2)S1)c1ccco1 (configuration not stated)	none
Cc1cc(C)n(-c2cccc(C(=O)NCC3Cc4cc(Cl)cc(-c5cnccn5)c4O3)c2)n1 (configuration not stated)	none (no result: GLS inhibitor, mIDH1 inhibitor, pAkt inh, CCT modulator, MmCpn inh)
COc1cc(Br)cc(C=Nc2cccc(C(F)(F)F)c2)c1O	CCT modulator -31
COCc1c(C(=O)OCC(=O)c2c(N)n(CC(C)C)c(=O)n(C)c2=O)oc2ccccc12	pAkt inh -103%
COc1cccc(OCCCCCCN2CCOCC2)c1	none (no result: pAkt inh)
Nc1ccc2c(c1)C(=O)c1ccc(N)cc1-2	CCT modulator -62 (no result: MmCpn inh)
CO/N=C(\C(=O)N[C@@H]1C(=O)N2C(C(=O)OCOC(=O)C(C)(C)C)=C(C)CS[C@H]12)c1csc(N)n1	none (no result: mIDH1 inhibitor, pAkt inh, CCT modulator, MmCpn inh)
CCn1c(-c2cc(-c3cc(C)ccc3C)nc3ccccc23)n[nH]c1=S	CCT modulator -72
CCc1ccc(C(C)NC(=O)/C(C#N)=C\c2cn[nH]c2-c2ccccc2)cc1 (configuration not stated)	pAkt inh -83% (no result: MmCpn inh)
COc1ccc(C(C(=O)NC2CCCCC2)N(C(=O)c2ccco2)c2ccccc2OC)cc1 (configuration not stated)	none
O=C(NCCN1CCOCC1)c1cnn(-c2nccc(-c3ccccc3F)n2)c1C1CC1	none (no result: GLS inhibitor, mIDH1 inhibitor, pAkt inh, CCT modulator, MmCpn inh)

Screening results deposited in PubChem BioAssay by National Center for Advancing Translational Sciences (NCATS).
